The values that follow come from PubChem BioAssay (NCATS).

Common to all, as to assay: Cytotoxic Profiling of Annotated Libraries Using Quantitative High-Throughput Screening (AID 1296008); also: nearly all actives have a fitted effect of over 60% in size
Common to all, as to details: Five cell lines viability, CellTiter-Glo ATP luminescence, 48-72 h; max response: active compounds read low

One assay deals with CRL-7250. In a few lines: (§1)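 Cytotoxicity was measured as CellTiter-Glo ATP luminescence, read after 10 min at room temperature. Compound treatment of the cells lasted 48 or 72 hr at 37 degrees Celsius in a qHTS format.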
The test system of another assay is HEK293. In a few lines:
as §1

The subject of the next assay is HaCat. In short, it runs like this: as §1
A further assay has as its system KB-3-1. In short, it runs like this:
as §1

A further assay concerns NIH3T3. In a few lines: as §1

Several values for one entry are separate records, joined by “and”; a condition that tells them apart may be missing. Equal values may be shown once. Inconclusive results are not listed. A number with no mark means an inactive call. Activity calls are given as the source filed them. Calls follow the shape of the dose curve; as a rule, active = well fitted inhibition curve with a large enough effect; inconclusive = small, poorly fitted or top-dose-only effect; inactive = flat fitted curve, though single readings scatter.
% is scaled to controls: 0 for no effect and ±100 for the full control effect; potency is read from the fitted curve at half-maximal effect.

`C[C@@H]1C(=O)O[C@H]2CC34[C@H]5C[C@@H](C(C)(C)C)C36[C@@H](OC(=O)[C@@H]6O)O[C@@]4(C(=O)O5)[C@]21O` (stereo not given in full): the max response is 3.21% in the assay on CRL-7250, -17.8% with HaCat, -3.91% in the assay with KB-3-1 and 1.08% with NIH3T3. In addition, the outcome with HEK293 was inactive.
Consider `C=C1CC2(C(=O)O)CC1CCC2C1(C)CCCC2(C)C(=O)OC(O)C21` (stereo not given), for which the max response with CRL-7250 is -12.2%; in the assay with NIH3T3 it was 0.0241%. Also, the call with HEK293, with HaCat and with KB-3-1 was inactive.
For the compound `CCC/C=C/C(=O)O[C@H]1CC(C)(C)CC2[C@]13[C@H](O)O[C@@]21CCC2[C@@]4(C)CC[C@H](O[C@@H]5O[C@H](C(=O)O)[C@@H](O)[C@H](O[C@@H]6O[C@H](CO)[C@H](O)[C@H](O)[C@H]6O[C@@H]6O[C@@H](C)[C@H](O)[C@@H](O)[C@H]6O[C@@H]6OC[C@](O)(CO)[C@H]6O)[C@H]5O[C@@H]5O[C@H](CO)[C@H](O)[C@H](O)[C@H]5O)C(C)(C)C4CC[C@@]2(C)[C@]1(C)C[C@H]3OC(C)=O` (stereo not given in full), the results for the max response in the assay on CRL-7250, in the assay with KB-3-1 and in the assay with NIH3T3 were -6.81%, 6.11% and 0.954%, respectively. The compound was called inactive with HEK293 and in the assay on HaCat.
In the case of `CC(=O)N[C@H]1CCN(c2ccc(C3=NOC(CN[S+](=O)([O-])C(C)C)C3)cc2F)C1` (stereo not given in full), the max response in the assay on CRL-7250 is 3.89%; with KB-3-1, -0.511%. The compound was classed as inactive with HEK293, in the assay on HaCat and in the assay on NIH3T3.
Turning to `CO[C@@H]1CC[C@H](OC[C@]2(COC(=O)c3ccc(C)[nH]3)[C@H](OC(C)=O)CC[C@@]3(C)[C@@H]4CC=C(C)[C@@H](C5=C(O)C(=O)OC5O)[C@]4(C)CC[C@@H]32)O[C@H]1C` (stereo not given in full), the outcome in the assay with CRL-7250, in the assay with HEK293 and in the assay on KB-3-1 was inactive. For the same compound, the max response in the assay on HaCat was -0.118%; with NIH3T3, -6.06%.
With `O=C(c1ccc(F)cc1)C1CCN(CCn2c(=O)nc3n(c2=O)CCCC3)CC1`, the max response with CRL-7250 was 3.3%; in the assay with KB-3-1, -0.742%; with NIH3T3, -0.166%. For the same compound, the compound was called inactive in the assay with HEK293. Besides, the outcome with HaCat is “inactive; activator”.
As for `c1ccc(C(OC2CCN(CCCc3nn[nH]n3)CC2)c2ccccc2)cc1`, the result with CRL-7250, in the assay on HEK293, with HaCat and in the assay on NIH3T3 was inactive. Besides, the max response in the assay on KB-3-1 is -3.18%.
Turning to `Cc1ccc(C(=O)Nc2ccc(Oc3cc4cnn(C)c4cc3-c3cn[nH]c3)c(F)c2)c(=O)n1-c1ccc(F)cc1`, the Potency in the assay on CRL-7250 was 4.67 µM (active); in the assay on HEK293 it was 5.8 µM (active) and 3.31 µM (active); with HaCat, 16.6 µM (active); in the assay on KB-3-1 it was 5.17 µM (active); in the assay with NIH3T3 it was 4.11 µM (active).
As for `CO[C@H]1C=C2C(CC[C@H](O[C@@H]3O[C@H](CO)[C@@H](O)[C@@H](O)[C@H]3O)C2(C)C)[C@]2(C)CC[C@]3(C)C([C@H](C)C(O)C(C=C(C)C)O[C@@H]4O[C@H](CO)[C@@H](O)[C@@H](O)[C@H]4O)CC[C@@]3(C)C12` (stereo not given in full), the max response was -4.36% in the assay on CRL-7250, 6.33% in the assay on KB-3-1 and 3.68% in the assay with NIH3T3. In addition, the result in the assay on HEK293 and with HaCat was inactive.
For the compound `C=CC1C(O[C@@H]2O[C@H](CO)[C@@H](O)[C@H](O)[C@H]2O)OC=C(C(=O)OC)C1Cc1nccc2c1[nH]c1ccccc12` (stereo not given in full), the max response was 3.98% in the assay on CRL-7250, 1.01% with HaCat and 5.15% in the assay on KB-3-1. In addition, the call in the assay on HEK293 and in the assay with NIH3T3 was inactive.
As to `Nc1nc(CC(=O)Nc2ccc(CCNCC(O)c3ccccc3)cc2)cs1` (stereo not given), the max response with CRL-7250 was 2.98%; in the assay on HaCat, -9.93%. Besides, the result with HEK293, in the assay on KB-3-1 and in the assay on NIH3T3 was inactive.
Regarding `CNC(=O)c1ccc2cc([C@@]3(O)CCn4cncc43)ccc2c1`, the result with CRL-7250, in the assay on HEK293, with KB-3-1 and with NIH3T3 was inactive. The max response in the assay on HaCat was 4.91%.
Regarding `C=C1C(OC(C)=O)C(=O)C2C(C)(C)C(OC(C)=O)CCC2(C)C1CC(OC(C)=O)/C(C)=C/COC(C)=O` (stereo not given), the max response in the assay with CRL-7250 is 0.124%; with KB-3-1 it was -4.48%. Further, the compound was classed as inactive with HEK293, in the assay on HaCat and in the assay with NIH3T3.
As for `O=C(O)c1cc(O[C@@H]2O[C@H](CO[C@@H]3OC[C@@H](O)[C@H](O)[C@H]3O)[C@@H](O)[C@H](O)[C@H]2O)c2ccccc2c1O`, the max response in the assay with CRL-7250 was 3.92%; with NIH3T3, -7.85%. The outcome in the assay with HEK293, in the assay on HaCat and in the assay with KB-3-1 was inactive.
For the compound `CC1(CO)CC[C@]2(C(=O)O[C@@H]3O[C@H](CO)[C@@H](O)[C@H](O)[C@H]3O)CC[C@]3(C)C(=CCC4[C@@]5(C)CC[C@H](O[C@@H]6O[C@H](C(=O)O)[C@@H](O)[C@H](O)[C@H]6O)C(C)(C)C5CC[C@]43C)C2C1` (stereo not given in full), the results for the max response with CRL-7250 and in the assay with HaCat were -1.41% and 1.75%, respectively. Also, the result in the assay on HEK293, with KB-3-1 and in the assay with NIH3T3 was inactive.
Turning to `CN1CCC(c2c[nH]c3ccc(NC(=O)c4ccc(F)cc4)cc23)CC1`, the max response with CRL-7250 was -9.85%; in the assay with KB-3-1 it was 7.4%; in the assay on NIH3T3 it was -0.678%. The call in the assay on HEK293 and in the assay on HaCat was inactive.
`CNC(=O)O[C@H]1COc2ccc(N3CCN(C4COC4)CC3)cc2[C@@H]1NC(=O)c1ccc(F)cc1`: the max response in the assay with CRL-7250 is -2.36%. The outcome in the assay with HEK293, in the assay with HaCat, with KB-3-1 and in the assay on NIH3T3 was inactive.
On to `CCNC(=O)[C@@H]1CCCN1C(=O)[C@H](CCCN=C(N)N)NC(=O)[C@H](CC(C)C)NC(=O)[C@@H](C)NC(=O)[C@H](Cc1ccc(O)cc1)NC(=O)[C@H](CO)NC(=O)[C@H](Cc1c[nH]c2ccccc12)NC(=O)[C@H](Cc1cnc[nH]1)NC(=O)[C@@H]1CCC(=O)N1`, for which the compound was called inactive in the assay on CRL-7250 and in the assay on HEK293. In addition, the values for the max response in the assay on HaCat, in the assay with KB-3-1 and with NIH3T3 were -3.68%, 8.19% and -1.38%, respectively.
On to `COC(=O)c1ccc(O[C@@H]2O[C@H](CO)[C@@H](O)[C@H](O)[C@H]2O)c(OC)c1`, for which the max response is -0.304% with CRL-7250 and 4.82% in the assay on KB-3-1. Further, the outcome in the assay with HEK293, with HaCat and in the assay with NIH3T3 was inactive.
